Screens (PubChem BioAssay)
TDP1 cell noCPT – qHTS for Inhibitors of human tyrosyl-DNA phosphodiesterase 1 (TDP1): qHTS in cells in absence of CPT. DT40 Tdp1-/- hTDP1 cells, no CPT, ATP luminescence, 48 h. Potency, µM (series often up to 46.2 µM), hits mostly inhibitors. actives 15% (n = 420,000). AID 686978, 2013; also: nearly all actives have a fitted effect of over 55% in size
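Seeded 400 DT40-hTDP1 cells/well (vehicle DMSO, no 20 nM CPT); pinned compounds; ≥48 hr at 37 °C; CellTiter-Glo luminescence as viability measure.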
IL-1B inflam inh – blocks inflammasome-driven IL-1 beta release; THP-1 LPS/ATP IL-1B secretion, AlphaLISA, 16 h; active compounds read low; activity change, % at 57.5 µM; actives 4.7% (n = 360,000); AID 743279; in the data active = activity change below about -50%; inconclusive = mostly about -30% to -49%
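Secreted IL-1B measured by AlphaLISA bead assay after 16 h compound exposure of THP-1 cells; compounds (final up to 57.5 uM) added 1 h before LPS (250 ng/mL) and ATP (1.25 mM) stimulation; lower signal means less secretion.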
HT1080NT lethal – kills 2HG-producing HT-1080-NT fibrosarcoma cells; HT-1080-NT fibrosarcoma viability, CellTiter-Glo ATP luminescence, 48 h; Potency, µM (doses to about 46.1 µM), hits mostly cytotoxic; actives 1.6% (n = 360,000);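 also: NT is the 2HG producing partner of a matched IDH1 knockdown line; nearly all actives have a fitted effect of over 55% in size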
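HT-1080-NT; 750 cells/well; 5% FBS RPMI; 48 h compound, 37 degrees C; CellTiter-Glo luminescence; curve fitting and curve-class assignment.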
DT40 TDP1 CPT – DT40-hTDP1 cell growth loss with CPT | chicken DT40 Tdp1-/-;hTDP1 cells + 20 nM CPT, ATP luminescence, 48 h | Potency, µM (titrated, usually from 46.2 µM), actives largely listed as inhibitors | actives 12% (n = 420,000) | AID 686979; also: nearly all actives have a fitted effect of over 55% in size
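Chicken DT40 Tdp1-/- cells stably complemented with human TDP1 were seeded at 400 cells/well in medium containing 20 nM camptothecin, exposed to pin-transferred compounds, and grown at 37 °C for at least 48 hr. Viability was read as ATP luminescence.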
HT1080 IDH1KD tx – HT-1080 IDH1 knockdown cell toxicity (counter line) | AID 686971 | HT-1080 IDH1 knockdown viability, ATP luminescence, 48 h | actives 2% (n = 360,000) | Potency, µM (series often up to 46.1 µM), usual class: cytotoxic
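% activity derives from luminescence (CellTiter-Glo), normalised to DMSO and no-cell wells. HT-1080-IDH1KD cells, 750/well, had 48 h compound exposure at 37 °C.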
Of the large screens only hits and unclear results are named; the others gave an inactive call; ! = not confirmed by another sample. Hits are enriched below; roughly 19% of the tested compounds scored in any of these assays. Unless noted, calls follow the shape of the dose curve; as a rule, active = well fitted curve in the direction sought with a large enough effect; inconclusive = small, poorly fitted or top-dose-only effect, or another doubt; inactive = no such curve, though single readings can be large; an effect the other way counts as inactive or inconclusive.

Cc1ccc(-c2ccc(CN3C(CC(C)C)C(=O)N(Cc4cn(CC5CCCCC5)nn4)CCS3(=O)=O)cc2)cc1 (stereo not given)	TDP1 cell noCPT 16.4µM, DT40 TDP1 CPT 20.6µM, HT1080 IDH1KD tx inconclusive
CCOc1ccc2c(c1)N(C(=O)CN1C(=O)CCC1=O)C(C)(C)C=C2C	TDP1 cell noCPT inconclusive, DT40 TDP1 CPT inconclusive
O=c1c(O)c(-c2cccs2)oc2ccccc12	TDP1 cell noCPT inconclusive, HT1080NT lethal inconclusive, DT40 TDP1 CPT inconclusive
CN(C(=O)c1cccc(NC(=O)Cc2ccc(NC(=O)C3CCCN(C(=O)CCc4ccccc4)C3)cc2)c1)C1CCC1 (stereo not given)	TDP1 cell noCPT 15µM, DT40 TDP1 CPT inconclusive
CCCN1C(=O)c2ccc(C(=O)Nc3ccccc3C(=O)O)cc2C1=O	none
CCCNC(=O)C1(CC2CC(c3ccccc3)=NO2)CCN(C(=O)OC(C)(C)C)CC1 (stereo not given)	TDP1 cell noCPT inconclusive, DT40 TDP1 CPT inconclusive
CSCCC(NC(=O)COc1ccccc1)C(=O)N1CCOCC1 (stereo not given)	none
O=C1CCC([N+](=O)[O-])C(c2ccc(C(F)(F)F)cc2)N1 (stereo not given)	none
COc1ccc(CN2CCOc3ccc(CN4CCC(Oc5cccnc5)CC4)cc3C2)c(F)c1	TDP1 cell noCPT 20.6µM, DT40 TDP1 CPT inconclusive (no result: IL-1B inflam inh, HT1080NT lethal, HT1080 IDH1KD tx)
CC(C)C(=O)NC(c1ccco1)c1ccc2cccnc2c1O (stereo not given)	TDP1 cell noCPT 4.6µM, HT1080NT lethal 4.1µM, DT40 TDP1 CPT 3.3µM, HT1080 IDH1KD tx inconclusive
COc1cc(C(=O)OC2CC[C@]3(C)C4CCC5[C@]6(O)CC(O)[C@]7(O)C(CN8CC(C)CCC8[C@]7(C)O)[C@]6(O)C[C@@]53O[C@]24O)cc(OC)c1OC (stereo not given in full)	none (no result: IL-1B inflam inh, HT1080NT lethal, HT1080 IDH1KD tx)
O=C(c1ccncc1)N1CCC2(CCCN(Cc3nccs3)C2)CC1	none (no result: IL-1B inflam inh, HT1080NT lethal, HT1080 IDH1KD tx)
CC1=Nc2nc(N3CCCCC3)c(C#N)c3c4c(nc(c23)N1)N(c1ccc(C(C)C)cc1)C(=O)C4	TDP1 cell noCPT inconclusive, DT40 TDP1 CPT inconclusive
Cc1ccccc1C(=O)N1c2ccccc2OCC1C(C)(C)C (stereo not given)	TDP1 cell noCPT 21µM, DT40 TDP1 CPT inconclusive
Cc1ccc(S(=O)(=O)n2cnc3ccccc32)cc1	none
CCCCCN(C(=O)CCC(=O)OCCOc1ccccc1)c1c(N)n(CCCC)c(=O)[nH]c1=O	none
C[C@@]12C(=O)N(CC3CCCO3)CC(=O)N1[C@H]1c3cc(Cl)ccc3OC[C@@H]1[C@@H]2c1ccccc1 (stereo not given in full)	TDP1 cell noCPT 15µM, DT40 TDP1 CPT 23µM
Cc1ccc(C(=O)Sc2cccccc2=O)cc1	TDP1 cell noCPT 0.517µM, IL-1B inflam inh -97.3, HT1080NT lethal inconclusive, DT40 TDP1 CPT 0.731µM, HT1080 IDH1KD tx 1.64µM
Cc1ccc2[nH]c(=O)c(CN(Cc3ccccc3)Cc3nnnn3Cc3ccccc3)cc2c1	TDP1 cell noCPT 13µM, DT40 TDP1 CPT inconclusive (no result: IL-1B inflam inh, HT1080NT lethal, HT1080 IDH1KD tx)
CCN(CC)c1ccc2nc3ccccc3[n+](CC)c2c1	TDP1 cell noCPT 1.8µM, IL-1B inflam inh -101, HT1080NT lethal 26µM, DT40 TDP1 CPT 5.2µM, HT1080 IDH1KD tx 23µM
O=[N+]([O-])c1cc(CN2CCCC2)c2cccnc2c1O	TDP1 cell noCPT inconclusive, HT1080NT lethal 16µM, HT1080 IDH1KD tx inconclusive
CCOC(=O)N1CCC(N(CCOC)C(=O)Nc2ccc(Cl)c(Cl)c2)CC1	TDP1 cell noCPT 10µM, IL-1B inflam inh -63, DT40 TDP1 CPT 18µM
CN(C(=O)c1cccc(COc2ccc(Cl)cc2Cl)c1)c1ccccc1	TDP1 cell noCPT inconclusive, DT40 TDP1 CPT 20.6µM
Cc1ccc2occ(C(c3nnnn3C3CCCC3)N3CCN(C(=O)c4ccco4)CC3)c(=O)c2c1 (stereo not given)	TDP1 cell noCPT inconclusive, IL-1B inflam inh -64, DT40 TDP1 CPT 16µM, HT1080 IDH1KD tx inconclusive
O=C(NCCNc1ccc([N+](=O)[O-])cc1C(F)(F)F)c1ccccc1F	TDP1 cell noCPT inconclusive, IL-1B inflam inh inconclusive, HT1080NT lethal inconclusive, DT40 TDP1 CPT inconclusive
CCOC(=O)N/N=C(\C)c1ccc(OC(F)F)cc1OC(F)F	IL-1B inflam inh inconclusive
Cc1nc2scc(C)n2c(=O)c1S(=O)(=O)Nc1ccc(N2CCN(S(C)(=O)=O)CC2)cc1	TDP1 cell noCPT 18µM, DT40 TDP1 CPT 23µM
Cc1cccc(N2CCN(S(=O)(=O)c3ccc4c(c3)CCCN4C(=O)C3CCC3)CC2C)c1 (stereo not given)	TDP1 cell noCPT inconclusive, DT40 TDP1 CPT inconclusive
Cn1c(NC(=O)C[n+]2cc(-c3ccc(Cl)c(Cl)c3)n3c2CCC3)cc(=O)n(C)c1=O	TDP1 cell noCPT inconclusive
COc1ccc(-c2ccc(/C=C(\NC(=O)c3ccccc3)C(=O)N3CCOCC3)o2)cc1	TDP1 cell noCPT 20.6µM, IL-1B inflam inh -56.7, DT40 TDP1 CPT 14.6µM
COc1ccc(NC(=O)c2cc(S(=O)(=O)N3CCc4ccccc43)cn2C)cc1	TDP1 cell noCPT inconclusive, DT40 TDP1 CPT 10µM
O=C(N/N=C/c1c(O)n(-c2ccccc2Cl)c(=O)c2ccccc12)c1cccnc1	HT1080NT lethal 6.5µM, DT40 TDP1 CPT inconclusive, HT1080 IDH1KD tx 9.2µM
Cc1cccc(CCNCc2c(C(=O)O)c(C)n(-c3ccccc3)c2C)c1	none
O=C(Nc1ccc(-c2nc3cc(NC(=O)c4ccc(F)cc4)ccc3o2)cc1)c1ccc(F)cc1	none (no result: IL-1B inflam inh, HT1080NT lethal, HT1080 IDH1KD tx)
Cc1cnc(NC(=O)Cc2c[nH]c3ccccc23)s1	HT1080 IDH1KD tx inconclusive
N#CC1=C(N)N(c2ccccc2)C(c2ccccc2)C1(C#N)C#N (stereo not given)	TDP1 cell noCPT 14.6µM, DT40 TDP1 CPT 16.4µM, HT1080 IDH1KD tx inconclusive
CN1CCN(C(=O)c2cnn3c2NC(c2ccccc2)CC3C(F)(F)F)CC1 (stereo not given)	none
CN(Cc1ccc(Cl)cc1)C(=O)CCl	TDP1 cell noCPT 2.59µM, IL-1B inflam inh -103.4, HT1080NT lethal inconclusive, DT40 TDP1 CPT 2.31µM, HT1080 IDH1KD tx 16.4µM
Brc1ccc(CSc2nnc3ccccn23)cc1	none
COc1ccc(-c2cc3nc(NCCN4CCCC4)n(C)c(=O)c3s2)cc1OC	TDP1 cell noCPT 18µM, DT40 TDP1 CPT inconclusive
Nc1ncnc2c1ncn2[C@@H]1O[C@H](CNCc2ccccc2OCC(=O)N2CCCCC2)[C@@H](O)[C@H]1O	none
CCOC(=O)Cc1csc(NS(=O)(=O)c2ccc3c4c(cccc24)C(=O)N3CC)n1	HT1080 IDH1KD tx inconclusive
COc1ccc(N(C)S(=O)(=O)c2cccc(C(=O)NCC(c3ccco3)N3CCCC3)c2)cc1 (stereo not given)	TDP1 cell noCPT inconclusive, DT40 TDP1 CPT inconclusive
CC(C)=CCC/C(C)=C/CNC(=O)C[C@H]1C[C@H](C(=O)N2CCCCC2)[C@@]2(C)c3[nH]c4cc(CCC(=O)N(C)C)ccc4c3CCN2C1=O	TDP1 cell noCPT 14.6µM, IL-1B inflam inh -67.9, DT40 TDP1 CPT 7.31µM
